From PubChem BioAssay AID1259421 (Broad Institute, 2018)
Values joined by “and” are separate entries in the source; they are usually repeats but may differ in a detail not shown here. Equal values may be shown once. In all, about 6,400 compounds went through this assay and about 610 (9.5%) were called active. What follows is part of a selection rich in actives, with near analogues and random picks from the rest. A number with no mark means an inactive call. No stated cut-off is given here; in the data, active means activity change below about -70%; inconclusive means no clear call, values can overlap the other calls; inactive means above that.

Test: Toxoplasma gondii ME49Luc growth in HeLa cells, luciferase, no IFN-y, primary screen (AID 1259421)
Details: T. gondii ME49Luc in HeLa, 72 h, active compounds read low, concentration not given here

Question: For CC(=O)O[C@@H]1CC2C(C)(C)C(=O)C=C[C@]2(C)C2CC[C@@]3(C)[C@H](c4ccoc4)OC(=O)[C@H]4O[C@]43[C@@]21C (some centres not stated), which activity change, negative = inhibition is on record?
Answer: The activity change, negative = inhibition was 22.1%.

Question: For NC(=O)Nc1sc(-c2ccc(F)cc2)cc1C(N)=O, which activity change, negative = inhibition is on record?
Answer: Its activity change, negative = inhibition is 12.6%.

Question: Which activity change, negative = inhibition does the source give for CN1CCC(Nc2ncc3ncnc(Nc4ccc(F)c(Cl)c4)c3n2)CC1 here?
Answer: Its activity change, negative = inhibition is 7.3%.

Question: Which activity change, negative = inhibition does the source give for Oc1ccc([C@H]2Oc3cc(O)cc(O)c3C[C@H]2O)cc1 here?
Answer: The activity change, negative = inhibition was 0.946%.

Question: Which activity change, negative = inhibition does the source give for C[C@H](N)C(=O)N[C@@H](C)P(=O)(O)O here?
Answer: Its activity change, negative = inhibition is 9.38%.

Question: Which activity change, negative = inhibition does the source give for CC1=C(C(=O)O)N2C(=O)[C@@H](NC(=O)C(N)c3ccc(O)cc3)[C@H]2SC1 (some centres not stated) here?
Answer: The activity change, negative = inhibition was 4.06%.

Question: Which activity change, negative = inhibition does the source give for CC(=O)O[C@@]12CO[C@@H]1C[C@H](O)[C@@]1(C)C(=O)[C@H](O)C3=C(C)[C@@H](OC(=O)[C@H](O)[C@@H](NC(=O)OC(C)(C)C)c4ccccc4)C[C@@](O)([C@@H](OC(=O)c4ccccc4)[C@H]21)C3(C)C here?
Answer: Its activity change, negative = inhibition is -73.3% (active) and -80.3% (active).

Question: With CCOC(=O)c1ccc(OCCC2CCN(c3ccc(C)nn3)CC2)cc1 as the compound, how does the activity change, negative = inhibition read?
Answer: The activity change, negative = inhibition was 9.97%.

Question: Which activity change, negative = inhibition does the source give for OC(CN1CCNCC1)Cn1c2ccc(Br)cc2c2cc(Br)ccc21 (configuration not stated) here?
Answer: The activity change, negative = inhibition was -61.8%.

Question: For C=C1C(=O)O[C@H]2[C@H]1CC/C(C)=C\CC[C@@]1(C)O[C@@H]21, which activity change, negative = inhibition is on record?
Answer: The activity change, negative = inhibition was 7.41%.

Question: With CCc1cc(C(C)=O)c(O)cc1OCCCCCC(C)(C)c1nn[nH]n1 as the compound, how does the activity change, negative = inhibition read?
Answer: The activity change, negative = inhibition was 50.8% and 31.2%.

Question: Which activity change, negative = inhibition does the source give for Nc1ncnc2c1ncn2[C@@H]1O[C@H](CO)[C@@H](O)[C@H]1O here?
Answer: The activity change, negative = inhibition was 6.4%.

Question: For CS/C(N)=C(C#N)/C(C#N)=C(\N)SC, which activity change, negative = inhibition is on record?
Answer: The activity change, negative = inhibition was 1.99% and 0.209%.

Question: Which activity change, negative = inhibition does the source give for CC(C)(C#N)c1ccc(N2C(=O)OCc3cnc4ccc(-c5cnc6ccccc6c5)cc4c32)cc1 here?
Answer: Its activity change, negative = inhibition is -90.7% (active).

Question: With c1ccc(Oc2nc(NC3CCCCC3)c3[nH]cnc3n2)cc1 as the compound, how does the activity change, negative = inhibition read?
Answer: The activity change, negative = inhibition was -6.74%.

Question: With CCN(CC)S(=O)(=O)c1ccc(C(=O)O)cc1 as the compound, how does the activity change, negative = inhibition read?
Answer: The activity change, negative = inhibition was -0.641% and 12.4%.

Question: Which activity change, negative = inhibition does the source give for OCCN1CCN(CCCN2c3ccccc3Sc3ccc(Cl)cc32)CC1 here?
Answer: The activity change, negative = inhibition was -81% (active).

Question: With CC(C)c1nc(CN(C)C(=O)N[C@@H](CCN2CCOCC2)C(=O)N[C@H](CC[C@H](Cc2ccccc2)NC(=O)OCc2cncs2)Cc2ccccc2)cs1 as the compound, how does the activity change, negative = inhibition read?
Answer: The activity change, negative = inhibition was -16.7%.

Question: Which activity change, negative = inhibition does the source give for Nc1c2c(nc3ccccc13)CCCC2O (configuration not stated) here?
Answer: Its activity change, negative = inhibition is 8.95%.

Question: Which activity change, negative = inhibition does the source give for CCOC(=O)[C@H](C)C[C@@H](Cc1ccc(-c2ccccc2)cc1)NC(=O)CCC(=O)O here?
Answer: The activity change, negative = inhibition was 5.47%.

Question: Which activity change, negative = inhibition does the source give for CC(C)(C)c1cc(C(C)(C)C)c(NC(=O)c2c[nH]c3ccccc3c2=O)cc1O here?
Answer: Its activity change, negative = inhibition is -81.7% (active).

Question: Which activity change, negative = inhibition does the source give for C=C1C[C@]23C[C@@]1(O)CC[C@H]2[C@@]12C=C[C@H](O)[C@](C)(C(=O)O1)[C@H]2[C@@H]3C(=O)O here?
Answer: Its activity change, negative = inhibition is 1.78%.

Question: For COc1ccc(NS(=O)(=O)c2ccc(N=Nc3ccc(O)c(C(=O)O)c3)cc2)nn1, which activity change, negative = inhibition is on record?
Answer: The activity change, negative = inhibition was 5.08%.

Question: With CCCC(C)NC(=O)c1ccc(Cl)c(Cl)c1 (configuration not stated) as the compound, how does the activity change, negative = inhibition read?
Answer: Its activity change, negative = inhibition is 6.33%.

Question: With CC(C)N1c2ccccc2C(c2ccc(F)cc2)C1/C=C/C(O)CC(O)CC(=O)O (configuration not stated) as the compound, how does the activity change, negative = inhibition read?
Answer: The activity change, negative = inhibition was -15.2%.

Question: Which activity change, negative = inhibition does the source give for CC1(C)CCC(CN2CCN(c3ccc(C(=O)NS(=O)(=O)c4ccc(NCC5CCOCC5)c([N+](=O)[O-])c4)c(Oc4cnc5[nH]ccc5c4)c3)CC2)=C(c2ccc(Cl)cc2)C1 here?
Answer: The activity change, negative = inhibition was -89.7% (active).

Question: For CCC(C)C(=O)OC1CC(C)C=C2C=CC(C)C(CCC(O)CC(O)CC(=O)O)C21 (configuration not stated), which activity change, negative = inhibition is on record?
Answer: The activity change, negative = inhibition was 7.4%.

Question: Which activity change, negative = inhibition does the source give for O=C(OOC(=O)c1ccccc1)c1ccccc1 here?
Answer: The activity change, negative = inhibition was 3.51%.

Question: With NCCCCN(Cc1nc2ccccc2[nH]1)[C@H]1CCCc2cccnc21 as the compound, how does the activity change, negative = inhibition read?
Answer: Its activity change, negative = inhibition is 25.8%.

Question: With CO[C@H]1C=CO[C@@]2(C)Oc3c(C)c(O)c4c(O)c(c(/C=N/N5CCN(C6CCCC6)CC5)c(O)c4c3C2=O)NC(=O)/C(C)=C\C=C[C@H](C)[C@H](O)[C@@H](C)[C@@H](O)[C@@H](C)[C@H](OC(C)=O)[C@@H]1C as the compound, how does the activity change, negative = inhibition read?
Answer: Its activity change, negative = inhibition is -5.33%.

Question: For CCOC(=O)Nc1c[n+](N2CCOCC2)no1, which activity change, negative = inhibition is on record?
Answer: The activity change, negative = inhibition was 8.47%.

Question: For N#C/C(=C\c1ccc(O)c(O)c1)C(N)=O, which activity change, negative = inhibition is on record?
Answer: The activity change, negative = inhibition was 16.2% and 6.7%.

Question: For Cc1cc(C#N)cc(C)c1Oc1nc(Nc2ccc(C#N)cc2)nc(N)c1Br, which activity change, negative = inhibition is on record?
Answer: Its activity change, negative = inhibition is -89.7% (active).

Question: With CC1=CC(=O)C2C(C)(C)CCC[C@]2(C)[C@@]1(O)CCc1ccoc1 (some centres not stated) as the compound, how does the activity change, negative = inhibition read?
Answer: The activity change, negative = inhibition was 1.47%.

Question: Which activity change, negative = inhibition does the source give for OCc1cc2c(cn1)[nH]c1ccccc12 here?
Answer: Its activity change, negative = inhibition is 12.8%.

Question: For COC(=O)Cc1cccn1C, which activity change, negative = inhibition is on record?
Answer: The activity change, negative = inhibition was 10.9%.

Question: Which activity change, negative = inhibition does the source give for CCCCCCCC(=O)O here?
Answer: The activity change, negative = inhibition was 9.6% and 5.48%.
